# Test results published in PubChem BioAssay (NCI).
# Compounds without any hit were thinned out: in the full panel of roughly 79,000, 15% have a hit. Values without a mark were called inactive. Active and inactive are the calls of the source. No stated cut-off is given here; in the data, active means growth inhibition above about 70%; inactive means the rest.
# Assay: NCI Yeast Anticancer Drug Screen. Data for the bub3 strain (AID 167)
# Conditions: S. cerevisiae bub3 mutant strain, at 33.0 µM, hits give high values
# Procedure, shortened: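 In this screen, a yeast mutant lacking normal mitotic checkpoint function is challenged with compound. Relative growth versus vehicle gives the inhibition value.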
row,SMILES,growth inhibition
1,CCOP(=O)(OCC)C(Cc1ccccc1)N=C(c1ccccc1)c1ccccc1 (centres undefined),88% (active)
2,CCc1ncnc2cc(OCC3CO3)c(OC)cc12 (centres undefined),12%
3,CCOC(=O)[C@H]1Nc2ccccc2C2c3ccccc3CC21 (some centres undefined),79% (active)
4,O=CNc1ccc2c(c1)C(=O)c1ccccc1-2,61%
5,CCOc1ccc2c(c1)c(CC(=O)O)cn2C,50%
6,OC1CSCCCSCCSCCCSC1,64%
7,N#Cc1c(N)[nH]c2ccc(Sc3ccccc3)cc12,93% (active)
8,Cc1ccc(-c2ccc(Nc3c4ccccc4nc4ccccc34)cc2)cn1,79% (active)
9,c1ccc2c(c1)NC(NC1Nc3ccccc3N1)N2,-2%
10,OC(COc1cccc2ccccc12)CN1CCOCC1 (centres undefined),57%
11,CCC/C(Cl)=N\OC(=O)Nc1ccc(Br)cc1,94% (active)
12,COc1ccc(/C=C2\SC(=S)N(/C=C/c3nc4ccccc4[nH]c3=O)C2=O)cc1OC,52%
13,O=C(NNc1ccnc2cc(Cl)ccc12)/C(=C\c1ccccc1Cl)NC(=O)c1ccccc1,76% (active)
14,CSC1=NNC(SC)=NN1,89% (active)
15,Cc1c(C2=C(Br)C(=O)N(C)C2=O)c(=O)n(C)c(=O)n1C,47%
16,NCCNc1ccc(NCCN)c2c1C(=O)c1c(O)ccc(O)c1C2=O,85% (active)
17,Cn1c(=O)c(-c2ccccc2)c(N=[N+]=[N-])c2ccccc21,94% (active)
18,CCCCCCCCCCCCCCCCCCOCC(O)COP(=O)(O)OCC1OC(n2cc(F)c(=O)[nH]c2=O)CC1O (centres undefined),74% (active)
19,CCS(=O)(=O)c1ccc(/C=C/C=N/NC(=S)NCC(C)C)cc1,4%
20,CCC(=O)Oc1c(Cl)cc(Cl)c2ccccc12,-12%

row,SMILES,growth inhibition
1,COc1cc2c3c(cccc3c1)C(=O)N(CCN(C)C)C2=O,-10%
2,CN(C)c1ccc(C(C#N)=C(C#N)C#N)cc1,-7%
3,O=C(CCCN1CCC2(CC1)CC(=O)N(N1CCCCCC1)C2=O)c1ccc(F)cc1,61%
4,O=C1C2C(C(=O)N1c1ccc(OCc3ccccc3)cc1)C1c3ccccc3C2C2CCCCN21 (centres undefined),23%
5,CCN(CC)CCC(=O)c1ccc(Oc2ccc(F)cc2)cc1,83% (active)
6,O=Nc1c(NO)ccc2nn(-c3ccccc3)nc12,98% (active)
7,CC(=O)SCCC[Si](C)(C)CCCSC(C)=O,23%
8,O=C(O)C1CCCCC1c1c2ccc(=O)c(O)c-2oc2c(O)c(O)ccc12 (centres undefined),72% (active)
9,Cc1ccc(NN(NC(=O)OC(C)C)C(=O)OC(C)C)cc1,6%
10,O=C1c2ccccc2C(=O)c2cc(CBr)ccc21,26%
11,Cc1c(C(Cc2ccccc2N(C)C(=O)/C=C\C(=O)O)c2c[nH]c3ccccc23)c2ccccc2n1C (centres undefined),6%
12,CC(C)/C(Cl)=N\OC(=O)Nc1ccc(F)cc1,45%
13,O=C1OC(=O)C2CCCC3CCCC1C32 (centres undefined),96% (active)
14,CCOC(=O)C(NC(=O)c1ccccc1)(N1CCN(c2cc3c(cc2F)c(=O)c(C(=O)O)cn3C2CC2)CC1)C(F)(F)F (centres undefined),-39%
15,COc1ccc(NC(=S)N/N=C(\c2ccccc2)c2ccccn2)cc1,-4%
16,C=CCC1=C(C)C(OC(=O)/C=C/c2ccccc2)CC1=O (centres undefined),36%
17,NNc1c(F)c(F)cc(F)c1F,10%
18,COP(=O)(OC)/C(=C\C1=CN(C(c2ccccc2)(c2ccccc2)c2ccccc2)CN1)NC=O,33%
19,COC(=O)c1cc(-c2ccc(C)cc2)[nH]c(=O)c1C#N,-2%
